37 compounds from ChEMBL document CHEMBL4513156, “CO-ADD screening of NCPRI (Romania) compounds” can be followed below.

Results with a measured potency or affinity are listed apart.

One assay has as its system Staphylococcus aureus. The note with it: Concentration 32 ug.mL-1; ASSAY_TEST Inhibition of Bacterial Growth; detection method Absorption (OD600); MEDIA CAMHB; plate type 384well; NBS; CORNING #3640; time 18 hr.
`O=C(N/N=C1/C[C@H]2[C@H](CO)[C@@H]1C[C@@H]2Cl)c1ccncc1` registered an Inhibition of 26.26%. The compound `O=C(N/N=C1/C2C[C@H]3C(C2C(=O)O)[C@@H]13)c1ccncc1` (stereo partly specified) returned an Inhibition of 16.39%. On the same count and under the same terms, to `NNC(=O)c1ccncc1` [ISONIAZID] belongs 27.38%; to `O=C(NN=CC[C@@H]1[C@@H](COC2CCCCO2)[C@H](OC2CCCCO2)C[C@@H]1O)c1ccncc1` (stereo partly specified), 12.15%; to `O=C(NN=CC[C@@H]1[C@@H](/C=C/[C@@H](O)CCc2ccccc2)[C@H](O)C[C@@H]1O)c1ccncc1`, 16.65%. Compound `O=C(N/N=C1/C[C@@H]2[C@H](C1)[C@H](OC(=O)c1ccccc1)C[C@@H]2OC(=O)c1ccccc1)c1ccncc1` returned an Inhibition of 26.15%. The compound `CC(C)(C)[Si](C)(C)OCC1C2C[C@H]3C1[C@@H]3/C2=N/NC(=O)c1ccncc1` (stereo partly specified) registered an Inhibition of 14.57%. Same read-out and setting: under `O=C(N/N=C/C[C@@H]1[C@@H](/C=C/[C@@H](O)COc2cccc(Cl)c2)[C@H](O)C[C@@H]1O)c1ccncc1` stands 27.05%. On the same count and under the same terms, under `O=C1C[C@@H]2[C@@H](C=NNC(=O)c3ccncc3)[C@@H](C[C@H]2Cl)O1` stands 33.55%; under `O=C(N/N=C1/C2C[C@H]3C(C2CO)[C@H]13)c1ccncc1` (stereo partly specified), 21.76%; under `O=C(NNC(=O)[C@@H]1C[C@H](C(=O)O)[C@@H]2CC=C[C@@H]21)c1ccncc1`, 32.09%.

Compound `O=C(N/N=C/C[C@@H]1[C@@H](CO)[C@H](O)C[C@@H]1O)c1ccncc1` yielded an Inhibition of 22.27%.

Regarding `O=C(NNC(c1ccccc1)(c1ccccc1)c1ccccc1)c1ccncc1`, the Inhibition stood at 1.88%.

In turn, `CC(C)(C)[Si](C)(C)O[C@H](/C=C/[C@@H]1[C@@H](CC=NNC(=O)c2ccncc2)[C@@H](O)C[C@H]1O[Si](C)(C)C(C)(C)C)CCc1ccccc1` displayed an Inhibition of 11.86%.

`O=C(NN=CC[C@H]1[C@H](CO)[C@@H](O)C[C@H]1O)c1ccncc1` came in with an Inhibition of 21.6%. Same read-out and setting: to `O=C(NNC(=O)[C@@H]1C[C@H](C(=O)O)[C@@H]2CCC[C@@H]21)c1ccncc1` belongs 31.35%; to `O=C(N/N=C1\CC[C@@H]2[C@H]1[C@H](OC(=O)c1ccccc1)C[C@@H]2OC(=O)c1ccccc1)c1ccncc1`, 27.83%. Still for that read-out and setting: to `COC(=O)CCCCCC[C@@H]1[C@@H](/C=N/NC(=O)c2ccncc2)[C@H](O)C[C@@H]1O` belongs 12.62%; to `O=C(N/N=C1\C[C@@H]2[C@H](COC(c3ccccc3)(c3ccccc3)c3ccccc3)C[C@H](CO)[C@@H]2C1)c1ccncc1`, 13.89%. Still for that read-out and setting: to `O=C(N/N=C1\C[C@@H]2[C@@H](CO)[C@H]1C[C@H]2Cl)c1ccncc1` belongs 26.12%; to `O=C(NN=C[C@H]1[C@@H]2CCO[C@@H]2C[C@@H]1O)c1ccncc1`, 13.82%. With `O=C(N/N=C/C[C@@H]1[C@@H](/C=C/[C@@H](O)COc2ccccc2)[C@H](O)C[C@@H]1O)c1ccncc1`, the Inhibition amounted to 16.08%.

`O=C(ON/N=C/[C@@H]1[C@@H]2C[C@H](Cl)[C@H]1C[C@H]2O)c1ccncc1` registered an Inhibition of 25.17%. For the compound `CC(C)(C)[Si](C)(C)OC[C@H]1[C@H](CC=NNC(=O)c2ccncc2)[C@H](O)C[C@@H]1O[Si](C)(C)C(C)(C)C`, the Inhibition is 21.42%.

A further assay relates to Escherichia coli. The note with it: Concentration 32 ug.mL-1; ASSAY_TEST Inhibition of Bacterial Growth; detection method Absorption (OD600); MEDIA CAMHB; plate type 384well; NBS; CORNING #3640; time 18 hr.
The compound `O=C(NNC(=O)c1cccc([N+](=O)[O-])c1C(=O)O)c1ccncc1` had an Inhibition of 20.08%. Same read-out and setting: to `O=C(NNC(=O)c1ccc([N+](=O)[O-])cc1C(=O)O)c1ccncc1` belongs 15.66%. Still for that read-out and setting: under `O=C(N/N=C/COc1cccc(Cl)c1)c1ccncc1` stands 6.4%; under `O=C1C[C@H]2[C@H](/C=N/NC(=O)c3ccncc3)[C@H](C[C@@H]2Cl)O1`, 18.17%; under `O=C(N/N=C/C[C@@H]1[C@@H](/C=N/NC(=O)c2ccncc2)[C@H](O)C[C@@H]1O)c1ccncc1`, 6.29%. Still for that read-out and setting: under `COC(=O)CCCCCC[C@@H]1[C@@H](/C=N/NC(=O)c2ccncc2)[C@H](OC(=O)c2ccccc2)C[C@@H]1O` stands 14.2%; under `O=C(N/N=C/CCCO)c1ccncc1`, 5.12%; under `O=C(N/N=C/[C@@H]1C[C@H](CO)[C@@H]2CCC[C@@H]21)c1ccncc1`, 14.61%.

`COC(=O)C[C@H]1[C@H](/C=N\NC(=O)c2ccncc2)[C@@H](O[Si](C)(C)C(C)(C)C)C[C@@H]1Cl` returned an Inhibition of 13.69%. As for `O=C(N/N=C1/C[C@@H]2[C@@H](C(=O)O)[C@H]1C[C@H]2Cl)c1ccncc1`, the Inhibition stood at 18%. Compound `O=C(NN=CC[C@@H]1[C@@H](/C=C/[C@@H](O)CCc2ccccc2)[C@H](OC(=O)c2ccccc2)C[C@@H]1O)c1ccncc1` returned an Inhibition of 8.83%. As to `O=C(NN=C[C@H]1[C@H]2CC(O)OC[C@H]2C[C@H]1O)c1ccncc1` (stereo partly specified), the Inhibition is 4.63%.

`O=C(N/N=C1/C[C@@H]2[C@H](COC(c3ccccc3)(c3ccccc3)c3ccccc3)C[C@H](COC(c3ccccc3)(c3ccccc3)c3ccccc3)[C@@H]2C1)c1ccncc1` displayed an Inhibition of 11.41%. On the same count and under the same terms, to `O=C(N/N=C1/C[C@H]2[C@H](CO)[C@@H]1C[C@@H]2Cl)c1ccncc1` belongs 16.12%; to `O=C(N/N=C1/C2C[C@H]3C(C2C(=O)O)[C@@H]13)c1ccncc1` (stereo partly specified), 13.83%.

Turning to `NNC(=O)c1ccncc1` [ISONIAZID], the Inhibition was determined as 20.51%.

`O=C(NN=CC[C@@H]1[C@@H](COC2CCCCO2)[C@H](OC2CCCCO2)C[C@@H]1O)c1ccncc1` (stereo partly specified) registered an Inhibition of 6.4%. The compound `O=C(NN=CC[C@@H]1[C@@H](/C=C/[C@@H](O)CCc2ccccc2)[C@H](O)C[C@@H]1O)c1ccncc1` came in with an Inhibition of 9.46%. Still for that read-out and setting: to `O=C(N/N=C1/C[C@@H]2[C@H](C1)[C@H](OC(=O)c1ccccc1)C[C@@H]2OC(=O)c1ccccc1)c1ccncc1` belongs 8.09%. Take `CC(C)(C)[Si](C)(C)OCC1C2C[C@H]3C1[C@@H]3/C2=N/NC(=O)c1ccncc1` (stereo partly specified): the Inhibition was 8.28%. The same measure, in the same setting: under `O=C(N/N=C/C[C@@H]1[C@@H](/C=C/[C@@H](O)COc2cccc(Cl)c2)[C@H](O)C[C@@H]1O)c1ccncc1` stands 14.88%. On the same count and under the same terms, under `O=C1C[C@@H]2[C@@H](C=NNC(=O)c3ccncc3)[C@@H](C[C@H]2Cl)O1` stands 18.72%; under `O=C(N/N=C1/C2C[C@H]3C(C2CO)[C@H]13)c1ccncc1` (stereo partly specified), 11.47%; under `O=C(NNC(=O)[C@@H]1C[C@H](C(=O)O)[C@@H]2CC=C[C@@H]21)c1ccncc1`, 14.78%. The same measure, in the same setting: under `O=C(N/N=C/C[C@@H]1[C@@H](CO)[C@H](O)C[C@@H]1O)c1ccncc1` stands 13.16%; under `O=C(NNC(c1ccccc1)(c1ccccc1)c1ccccc1)c1ccncc1`, 5.22%; under `CC(C)(C)[Si](C)(C)O[C@H](/C=C/[C@@H]1[C@@H](CC=NNC(=O)c2ccncc2)[C@@H](O)C[C@H]1O[Si](C)(C)C(C)(C)C)CCc1ccccc1`, 7.54%. `O=C(NN=CC[C@H]1[C@H](CO)[C@@H](O)C[C@H]1O)c1ccncc1` came in with an Inhibition of 12.24%. On the same count and under the same terms, under `O=C(NNC(=O)[C@@H]1C[C@H](C(=O)O)[C@@H]2CCC[C@@H]21)c1ccncc1` stands 13.96%. Still for that read-out and setting: under `O=C(N/N=C1\CC[C@@H]2[C@H]1[C@H](OC(=O)c1ccccc1)C[C@@H]2OC(=O)c1ccccc1)c1ccncc1` stands 14.7%; under `COC(=O)CCCCCC[C@@H]1[C@@H](/C=N/NC(=O)c2ccncc2)[C@H](O)C[C@@H]1O`, 6.85%. On the same count and under the same terms, to `O=C(N/N=C1\C[C@@H]2[C@H](COC(c3ccccc3)(c3ccccc3)c3ccccc3)C[C@H](CO)[C@@H]2C1)c1ccncc1` belongs 6.21%; to `O=C(N/N=C1\C[C@@H]2[C@@H](CO)[C@H]1C[C@H]2Cl)c1ccncc1`, 15.81%. Compound `O=C(NN=C[C@H]1[C@@H]2CCO[C@@H]2C[C@@H]1O)c1ccncc1` yielded an Inhibition of 5.67%.

The compound `O=C(N/N=C/C[C@@H]1[C@@H](/C=C/[C@@H](O)COc2ccccc2)[C@H](O)C[C@@H]1O)c1ccncc1` came in with an Inhibition of 10.98%. Same read-out and setting: under `O=C(ON/N=C/[C@@H]1[C@@H]2C[C@H](Cl)[C@H]1C[C@H]2O)c1ccncc1` stands 12.76%; under `CC(C)(C)[Si](C)(C)OC[C@H]1[C@H](CC=NNC(=O)c2ccncc2)[C@H](O)C[C@@H]1O[Si](C)(C)C(C)(C)C`, 11.91%.

By Inhibition is commonly meant the percentage by which the read-out fell short of the control.
